From PubChem BioAssay
This is a sample that favours compounds with a hit; in the whole collection about 1.1% have one here.
HIF activator = HIF pathway transcriptional activation. U2OS HRE-luciferase reporter, luminescence; normalized: DMSO 0%, desferrioxamine 100%. activation, % at 7.5 µM (by protocol). 0.32% of 300,000 active. AID 1910;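 active = mean activation of at least 10% of the iron chelator positive control signal, with at least half of replicates also reaching 10%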
TNF death inh = TNF-alpha cell death inhibition in Jurkat FADD-/- cells. Jurkat FADD-/- TNF necroptosis rescue, ATP luminescence, 24 h; 0 = TNF only, 100 = no-TNF cells. activation (protection from cell death), % at 10 µM. 0.068% of 220,000 active. AID 463075;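 active = activation, meaning protection from cell death, of at least 50% relative to plate controls; inactive = activation below 50%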;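 also: necroptosis triggered by 40 ng/mL TNF-alpha added together with compound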
Calb FLC = C. albicans growth modulation with fluconazole | AID 1979 | 0.57% of 300,000 active | C. albicans CaCi-2 (fluconazole-resistant clinical isolate) + fluconazole, Alamar Blue growth, 48 h | growth inhibition, % (concentration not given with the values);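 active = growth inhibition above about 58% in most replicates, limit read from the data, passing the limit was not always enough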;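 also: all wells also contain fluconazole at 8 µg/ml as a sub-toxic cotreatment; 0% = median of DMSO wells and 100% = median of geldanamycin control wells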
zVAD death inh = L929 zVAD cell death inhibition; L929 zVAD necroptosis rescue, ATP luminescence, 24 h; with zVAD 60 µM; viability rescue, % at 10 µM; 0.38% of 220,000 active; AID 1377;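 active = activation, scaled between plate controls, above about 75%, limit read from the data; inactive = activation under that limit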;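 also: 0% = zVAD with DMSO and 100% = DMSO alone without zVAD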
* marks the source's active call; other numbers are inactive results; ! = not confirmed by another sample.

Results for Cc1cccc(NC(=S)N/N=C(\c2ccccc2)C(C)C)c1 ?
HIF activator: 0; TNF death inh: -2; Calb FLC: 102*; zVAD death inh: -2

Results for CCOc1ccc(-n2c(-c3ccc(Br)cc3)c[n+]3c2CCCCC3)cc1 ?
HIF activator: 0; TNF death inh: -3; Calb FLC: 103*; zVAD death inh: -1

Results for CC(Oc1cccc2ccccc12)C(=O)N/N=C/c1cccnc1 (centres undefined) ?
HIF activator: 0; Calb FLC: 5

Results for CC(C)N(C(=O)COC(=O)c1ccc(Cl)nc1)C(C)C ?
HIF activator: 0; TNF death inh: 1; Calb FLC: 0; zVAD death inh: 1

What do the screens show for `COc1ccc(S(=O)(=O)N(C(C)=O)c2ccc(OC(C)=O)c3ccccc23)cc1[N+](=O)[O-]`?
HIF activator: 0; TNF death inh: -10; Calb FLC: 2; zVAD death inh: 47

Results for COc1ccc(-c2c[n+]3c(n2-c2ccccc2)CCCCC3)cc1 ?
HIF activator: 0; TNF death inh: -4; Calb FLC: 112*; zVAD death inh: 1

Results for Cc1c(N=NC2=C(O)CC(C)(C)CC2=O)c(=O)n(-c2ccccc2)n1C ?
HIF activator: 0; TNF death inh: -2; Calb FLC: 96*; zVAD death inh: 36

How did CCCCC(=O)N1CCN(c2nc3ccc(F)cc3s2)CC1 do in these assays?
HIF activator: 9.8*; Calb FLC: 5

How did CCOC(=O)/C(=N\Nc1cccc(C(F)(F)F)c1)N1CCOCC1 do in these assays?
HIF activator: 708*; TNF death inh: 0; Calb FLC: 114*; zVAD death inh: -2

Results for Cc1ccc(NC(=O)Cn2cnc3c(cnn3C(C)(C)C)c2=O)cc1 ?
HIF activator: 0; TNF death inh: 2; Calb FLC: 0; zVAD death inh: 84*

Results for Cc1ccc(CNC(=O)C2CCC(=O)N(CCc3cccc(F)c3)C2)cc1 (centres undefined) ?
HIF activator: 0; Calb FLC: -4

What do the screens show for `CC(=O)NC1CCCN(O)C(=O)/C=C(\C)CCOC(=O)C(NC(C)=O)CCCN(O)C(=O)/C=C(\C)CCOC(=O)C(NC(C)=O)CCCN(O)C(=O)/C=C(\C)CCOC1=O` (centres undefined)?
HIF activator: 0; TNF death inh: 0; Calb FLC: 86*; zVAD death inh: 1

Results for O=c1[nH]cc(N=Cc2cc([N+](=O)[O-])ccc2O)c(=O)[nH]1 ?
HIF activator: -1; Calb FLC: 93*

Results for O=C(CS(=O)(=O)c1ccc(Cl)cc1)Nc1nnc(-c2cccs2)o1 ?
HIF activator: 0; Calb FLC: -2

Results for O=C(Nc1ncccc1O)c1ccc(Oc2ccccc2)cc1 ?
HIF activator: 3; Calb FLC: 8

Results for Cc1nc(C(=O)Nc2ccc(Cl)cc2Cl)nn1-c1cc(OC(C)C)c(Cl)cc1Cl ?
HIF activator: 15*; TNF death inh: -7; Calb FLC: 1; zVAD death inh: 1

What do the screens show for `COc1ccc(-c2n(CC(=O)OC3CC(C)CCC3C(C)C)c3ccccc3[n+]2C)cc1` (centres undefined)?
HIF activator: 0; TNF death inh: -10; Calb FLC: 95*; zVAD death inh: 11

What do the screens show for `Cc1ccc(N/N=C/c2ccncc2)cc1`?
HIF activator: 3; Calb FLC: 100*

Results for O=C(c1ccc(Cl)cc1Cl)N1CCC(C(=O)N2CCOCC2)CC1 ?
HIF activator: 1; Calb FLC: -14

Results for O=C(Nc1ccc(Cl)cc1)C1CCCN1C(=O)NCc1ccccc1 (centres undefined) ?
HIF activator: 0; Calb FLC: 5

What do the screens show for `CC(=O)N(C(C)=O)c1ncnc2c1c(-c1ccc(Cl)cc1)nn2C(C)(C)C`?
HIF activator: 0; TNF death inh: 0; Calb FLC: 62; zVAD death inh: 71

What do the screens show for `N#C/C(=C\c1ccc(N2CCOCC2)o1)c1ccccc1`?
TNF death inh: -7; Calb FLC: -22; zVAD death inh: 0

Results for CCn1nc(C)c(CNC(=O)CC2C(=O)NCCN2CC(C)C)c1C (centres undefined) ?
HIF activator: 1; TNF death inh: 0; Calb FLC: -5; zVAD death inh: -1

Results for COc1ccc(C2c3ccc4ccccc4c3Oc3ncn(CCCN(C)C)c(=N)c32)cc1 (centres undefined) ?
HIF activator: 0; Calb FLC: 23

What do the screens show for `Cc1[nH]c2ccccc2c1C(=O)CCl`?
HIF activator: 2; TNF death inh: 5; Calb FLC: 96*; zVAD death inh: 3

Results for COc1ccc(CCNc2ncnc3[nH]ncc23)cc1OC ?
HIF activator: 1; TNF death inh: -5; Calb FLC: -7; zVAD death inh: 1

What do the screens show for `CCOc1ccccc1C1CC(=O)NC(SCC(=O)Nc2nccs2)=C1C#N` (centres undefined)?
HIF activator: -26; TNF death inh: 82*; Calb FLC: 14; zVAD death inh: 93*

How did CC1(C)CC(=O)C2=C(C1)c1c(ccc3ccccc13)NC2c1ccc(C(=O)O)cc1 (centres undefined) do in these assays?
HIF activator: -1; Calb FLC: 8

How did CCn1c(N2CCC(Cc3ccccc3)CC2)nc2c1c(=O)[nH]c(=O)n2C do in these assays?
HIF activator: 17*; TNF death inh: -9; Calb FLC: 23; zVAD death inh: 0

How did C/C(=N\NC(=O)CCC(=O)Nc1ccc(C)c(C)c1)c1cccs1 do in these assays?
HIF activator: 0; TNF death inh: 1; Calb FLC: -1; zVAD death inh: 1

How did CCOc1cc(N2CCOCC2)c(OCC)cc1NC(C)C(=O)N1CCC(C)CC1 (centres undefined) do in these assays?
HIF activator: 29*; TNF death inh: -1; Calb FLC: 22; zVAD death inh: -1

What do the screens show for `Oc1ccc2ccccc2c1N=Nc1ccccc1F`?
HIF activator: 1; TNF death inh: -3; Calb FLC: 1; zVAD death inh: 0

What do the screens show for `O=C(O)CCNC(=O)COc1ccc2c3c(c(=O)oc2c1)CCCC3`?
HIF activator: 2; Calb FLC: -6

What do the screens show for `CC(=O)Nc1ccc(S(=O)(=O)NCCC(=O)Nc2cc(C)ccn2)cc1`?
HIF activator: 0; Calb FLC: 2

Results for C=CCNC(=O)C1CC(=O)N(c2ccc(OCC(=O)Nc3c(C)cccc3C)cc2)C1 (centres undefined) ?
HIF activator: 0; Calb FLC: 0

How did Cc1ccc(C)c(SCC(=O)Nc2nnc(-c3ccccc3)o2)c1 do in these assays?
HIF activator: -5; TNF death inh: -2; Calb FLC: 81*; zVAD death inh: -1

Results for CC1O[C@@H](O[C@H](C)CC[C@@H](C)O)C(O)C[C@H]1O (some centres undefined) ?
HIF activator: -1; Calb FLC: 5
